# Bioassay records as filed in PubChem.
# SW480 rerep = inducers of DNA re-replication in SW480 colon cancer cells; 340,000 tested, 1.8% active; Potency, µM (titrated, usually from 46.1 µM), for inactives: at the top dose re-replication activation, usual class: activators; SW480 DNA re-replication, Hoechst DNA content imaging, 48 h; AID 624297; also: potency is read from the fitted curve at half-maximal effect; % of control where 0% means no effect; nearly all actives have a fitted effect of over 55% in size
#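 Image-based read-out: total Hoechst fluorescence of nuclei (405 nm excitation, 500-530 nm emission), with hits raising the fraction of high-intensity nuclei. SW480 colon cells incubated 48 hr with compounds at 37 C.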
# IL-1B inflam inh = blocks inflammasome-driven IL-1 beta release. activity change, % at 57.5 µM. 360,000 tested, 4.7% active. AID 743279. THP-1 LPS/ATP IL-1B secretion, AlphaLISA, 16 h; active compounds read low; in the data active = activity change below about -50%; inconclusive = mostly about -30% to -49%; also: % is scaled to controls: 0 for no effect and ±100 for the full control effect
#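 Secreted IL-1B measured by AlphaLISA bead assay after 16 h compound exposure of THP-1 cells; compounds (final up to 57.5 uM) added 1 h before LPS (250 ng/mL) and ATP (1.25 mM) stimulation; lower signal means less secretion.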
# KB-3-1 cytotox = kills parental KB-3-1 adenocarcinoma cells; 400,000 tested, 1.4% active; Potency, µM (titrated, usually from 46.1 µM), usual class: cytotoxic; KB-3-1 viability, CellTiter-Glo ATP luminescence, 72 h; AID 1347075; also: potency is read from the fitted curve at half-maximal effect; % is scaled to controls: 0 for no effect and ±100 for the full control effect; nearly all actives have a fitted effect of over 60% in size
#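 Cytotoxicity measured as CellTiter-Glo luminescence after 72 h at 37 C. Compound titrations were pinned onto drug-naive KB-3-1 parental adenocarcinoma cells grown in DMEM with 10% FBS, and normalized data fitted to concentration-response curves.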
# KB-V1 MDR tox = KB-V1 MDR subline cytotoxicity; Potency, µM (titrated, usually from 46.1 µM), most hits filed as cytotoxic; 400,000 tested, 3.4% active; AID 1347076; KB-V1 MDR cells viability, CellTiter-Glo, 72 h; also: potency is read from the fitted curve at half-maximal effect; % is scaled to controls: 0 for no effect and ±100 for the full control effect; nearly all actives have a fitted effect of over 60% in size
#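 KB-V1 MDR subline cells in DMEM (phenol-red free, 10% FBS) exposed to compounds in qHTS concentration series for 72 h at 37 degrees C. Viability read by CellTiter-Glo luminescence; concentration-effect curves fitted after normalization and correction.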
# MCF10A rerep = induces DNA re-replication in MCF 10a normal breast cells | MCF 10A DNA re-replication, Hoechst nuclear intensity, 48 h | Potency, µM (series often up to 46.1 µM), without a hit: at the top dose activity, positive = re-replication, actives largely listed as activators | 350,000 tested, 2.9% active | AID 624296; also: potency is read from the fitted curve at half-maximal effect; % of control where 0% means no effect; nearly all actives have a fitted effect of over 50% in size
# * marks the source's active call; other numbers are inactive results; i = inactive; ? = inconclusive; nt = not tested or not shown; ! = not confirmed by another sample; [ ] = dose if it differs, or a comment. The list is not random: actives were taken first. Their share in the collection is about 9.9%. Unless noted, calls follow the shape of the dose curve; as a rule, active = well fitted curve in the direction sought with a large enough effect; inconclusive = small, poorly fitted or top-dose-only effect, or another doubt; inactive = no such curve, though single readings can be large; an effect the other way counts as inactive or inconclusive.
SMILES,SW480 rerep,IL-1B inflam inh,KB-3-1 cytotox,KB-V1 MDR tox,MCF10A rerep
Cc1ccc2nccc(/C=C/c3ccc(N(C)C)cc3)c2c1,nt,nt,?,18µM*,nt
COc1ccc2c(C)c(CC(=O)N3CCN(C(=O)C4COc5ccccc5O4)CC3)c(=O)oc2c1C (centres undefined),16µM*,?,i,i,?
O=C(Nc1cccn(Cc2ccc(F)cc2)c1=O)NC1CCCCC1,-1%,-6,i,i,20%
O=C(/C=C/c1ccc(Cl)cc1Cl)NCCSc1ccccc1,-8%,-88*,i,i,?
O=C1NC(=S)N/C1=C/c1cc([N+](=O)[O-])ccc1O,10µM*,-1,i,i,27%
CC1(C)CC(N2CCCC2)=CC(=[N+]2CCCCC2)C1,3%,-5,5.2µM*,i,?
CCOC(=O)COc1ccccc1/C=N/O,-4%,0,i,i,2%
CCOCCc1nnc(NC(=O)CCS(=O)(=O)c2ccccc2)s1,?,-29,i,i,21µM*
COc1ccc(CN2CCN(S(=O)(=O)c3ccccc3)CC2)c(OC)c1,-1%,16,i,18µM*!,5%
CCOc1ccc(Oc2ccccc2NC(=O)CSCC(=O)Nc2cc(C)on2)cc1,0%,5,?,?,20%
CCOc1ccc2[nH]c(=O)c(CN(Cc3cccs3)Cc3nnnn3C(C)(C)CC)cc2c1,18%,?,i,18µM*,-2%
COc1cc(NC(=O)c2ccc(F)cc2)ccc1NC(=O)c1cc2ccccc2o1,?,10,i,i,?
Cc1ccc(C)c(N2CCN(C(=O)CCNC(=O)Cn3ccc4ccccc4c3=O)CC2)c1,-5%,-1,i,6.5µM*,-1%
CCc1nc(N)nc(N)c1-c1ccc(N(C)Cc2ccccc2)c([N+](=O)[O-])c1,22%,-98*,4.1µM*,1.8µM*,14%
CC(C)C(=O)N1CCN(c2ccc(NC(=O)c3cccs3)cc2Cl)CC1,-27%,-83*,i,i,4%
CCOc1ccc(CN2CCN(Cc3cc4c(cc3Cl)OCO4)CC2CCO)cc1 (centres undefined),?,-60*,i,i,4%
Clc1ccc2nc(-c3cccc(SC4CCCCC4)c3)c(NCc3ccccc3)n2c1,-2%[9.22 µM],-24,i,i,?
NC(=O)c1ccc2nc(-c3ccc(Oc4ccc(Cl)cc4)cc3)[nH]c2c1,nt,nt,i,i,nt
CN(Cc1ccccc1)C1=CC(=[N+]2CCCCC2)CC(C)(C)C1,24%,-70*,?,i,?
Cc1ccc(-n2c(SCC(=O)N3CCCc4ccccc43)nnc2-c2cccnc2)c(C)c1,-9%,20,i,?,4%
CC(=O)c1cccc(NC(=O)Cn2nc(C(F)(F)F)c3c2CCC3)c1,nt,nt,i,i,nt
CCOc1ncccc1C(=O)OC(C)C(=O)Nc1ccc(Cl)cn1 (centres undefined),-6%,27,i,i,21%
O=C(Nc1nc2ccccc2[nH]1)c1ccc(Cl)cc1,-1%,48,?,?,4%
Nc1cc(-c2ccc(Br)cc2)nn1S(=O)(=O)c1cccc2nsnc12,-6%,-65*,?,i,-1%
Cc1ccc(OCC(=O)Nc2ccc(N3CCN(C(=O)c4ccco4)CC3)cc2)cc1,-4%,-59*,i,?,26%
SMILES,SW480 rerep,IL-1B inflam inh,KB-3-1 cytotox,KB-V1 MDR tox,MCF10A rerep
CCOc1ccc2cc(C3CC(c4ccco4)=NN3S(C)(=O)=O)c(=O)[nH]c2c1 (centres undefined),3%,26,?,i,-1%
COc1ccccc1N=c1oc2cc(O)ccc2cc1C(=O)NCC1CCCO1 (centres undefined),13%,-1,i,i,7%
Cc1cccc2c(=O)cc(C)n(CC(=O)N3CCCCC3)c12,-4%,-7,i,16µM*,3%
COc1ccccc1NC(=O)C(C)OC(=O)C1CCC(C(C)(C)C)CC1 (centres undefined),1%,20,i,?,12%
Cc1c(Nc2nc(-c3cccc([N+](=O)[O-])c3)cs2)c(=O)n(-c2ccccc2)n1C,?,-13,i,i,2%
CCNC(=O)c1c(NC(=O)c2nc(SC)ncc2Cl)sc2c1CCCC2,nt,nt,?,i,nt
Clc1ccc(-n2nnnc2Sc2ncnc3sccc23)cc1,6.5µM*,-120*,?,?,10µM*
C[C@H]1CN([C@@H](C)CO)C(=O)CCCn2cc(nn2)CO[C@@H]1CN(C)C(=O)Nc1ccc2c(c1)OCO2,nt,-13,i,i,nt
CN1CCN(c2nc(C(N)=O)cc(-c3ccccc3)n2)CC1,6%,-57*,i,i,?
COc1ccc(C(=O)NCC(c2ccccc2)c2ccccc2)cc1S(=O)(=O)N1CCOCC1,-5%,-3,i,8.2µM*,0%
CCOc1ccccc1Nc1sc(C(=O)c2ccc(Cl)cc2)c(N)c1C#N,nt,nt,?,i,nt
O=c1c2ccccc2sn1-c1ccc(F)cc1,?,-109*,i,i,?
O=C(Nc1ccc(C(F)(F)F)cc1)C1CCC(CNS(=O)(=O)c2cccc3nsnc23)CC1 (centres undefined),nt,nt,i,?,nt
C=CCNC1=C(Cl)C(=O)c2ccccc2C1=O,?,-4,?,?,?
COc1ccccc1CC(=O)Nc1ccccc1O,0%,6,i,i,-2%
O=C1OCC/C1=C\c1ccccc1,-5%,-11,i,i,-32%
Nc1ncnc2c1nc(Cl)n2[C@@H]1O[C@H](CO)[C@@H](O)[C@@H]1O,nt,nt,?,i,nt
Cc1ccc(C(=O)OCC(=O)NCCc2ccccc2)cc1C,-8%,4,i,i,-2%
O=C1CS(=O)(=O)C2(C(=O)Nc3ccccc32)N1c1cccc(Cl)c1 (centres undefined),nt,nt,i,i,nt
Cc1ccccc1NC(=S)N/N=C/C(C)c1ccccc1 (centres undefined),-15%,56,i,i,-2%
Cc1ccc(C)c(NC(=O)CN2C(=O)c3cccnc3Oc3ccc(C)cc32)c1,nt,nt,i,i,nt
